A selection: hits, their analogues and other compounds. The true share with any hit is near 5.2%.
SKN-1 block: suppressors of acrylamide-induced Pgst-4::GFP reporter in worms, primary screen, SKN-1 inhibitor project, whole organism, uHTS, GFP/RFP fluorescence ratio, strain VP596 | AID 624304, 2012 | 360,000 compounds, 0.49% hits | C. elegans VP596 Pgst-4::GFP/RFP ratio, 24 h | inhibition, % at 21.8 µM;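 active = interference check ratio from 0.5 to 1.5 plus GFP to RFP signal ratio inhibition reaching or exceeding a fixed threshold, cut at about 30% in these data, passing the limit was not always enough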
esBAF inh: Bmi1 luciferase reporter increase in mESCs, primary screen, esBAF inhibitor project, mouse ES cells, Bmi1 luciferase knock-in, single point. 24 h; 100% = twice the neutral-well signal. reporter increase, % at 12.5 µM. 350,000 compounds, 2% hits; in the data active = activation above about 40%; inconclusive = no clear call, values can overlap the other calls;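 note: 0% = median of the plate's neutral control wells and 100% = double that signal; a rise in the Bmi1 reporter signal indicates esBAF inhibition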
GRIN3A LBD mod: binders of NR3A ligand-binding domain, primary screen, biophysical, differential scanning fluorimetry, uHTS. Tm shift relative to glycine control, % at 25 µM. 340,000 compounds, 2.5% hits. Glutamate receptor ionotropic, NMDA 3A (GRIN3A) ligand-binding domain. AID 1259313, 2017. NR3A LBD differential scanning fluorimetry, Tm shift; 0% = protein alone, 100% = glycine-bound protein;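 active = melting temperature shift of at least 10% of the positive control shift, at one fixed dose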
Vif inh: HIV Vif self-association inhibitors, primary screen, imaging, HEK293T, single point | HEK293T cells, Vif self-association by quenched fluorescence, 24 h | inhibition, % at 7.49 µM | 340,000 compounds, 0.35% hits; in the data active = inhibition above about 50%, passing the limit was not always enough; inconclusive = no clear call, values can overlap the other calls; inactive = below about 31%
SMARCA2 act: SMARCA2 (BRM) function activators, primary screen, cell-based, luminescence, high throughput | 370,000 compounds, 1% hits | activation, % at 9.1 µM | MG213 cells, MMTV-luciferase reporter, dexamethasone, overnight | AID 652017, 2013; in the data active = activation above about 7.8%;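 note: 0% = vehicle wells and 100% = reference activator wells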
NadD block: inhibitors of S. aureus NadD, primary screen, biochemical, colorimetric, uHTS; purified NadD enzyme, colorimetric absorbance read-out; inhibition, % at 20 µM; 360,000 compounds, 0.78% hits; in the data active = inhibition above about 26%
SMARCA2 conf: SMARCA2 (BRM) function activators, confirmation, cell-based, luminescence, triplicate; shares compounds with SMARCA2 act; MG213 cells, MMTV-luciferase with dexamethasone, overnight; MG213 cells expressing E1A, Rb sequestered; DMSO wells 0%, reference activator 100%; activation, % at 9.1 µM; 3,500 compounds, 30% hits;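 active = activation above its plate's cutoff, the mean activation of tested wells plus 3 SD, cut at about 7.9% in these data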
VP16 Luc act: GAL4-VP16 luciferase reporter activation, counter-screen for SMARCA2 (BRM) activator project, cell-based, pG5luc, luminescence, high throughput | shares compounds with SMARCA2 act | HEK293 GAL4-VP16 pG5luc reporter; scaled: DMSO wells 0%, SAHA wells 100% | activation, % at 9.1 µM | 3,500 compounds, 41% hits | AID 686939, 2013;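 active = activation above the solvent-only control well mean plus 3 SD, averaged across control plates, cut at about 5.2% in these data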
The depositor's hits bear a star; ? = inconclusive; . = no result given.

SMILES | SKN-1 block | esBAF inh | GRIN3A LBD mod | Vif inh | SMARCA2 act | NadD block | SMARCA2 conf | VP16 Luc act
C[C@@H]1CN([C@@H](C)CO)C(=O)c2cc(NC(=O)CCC(F)(F)F)ccc2O[C@H]1CN(C)C(=O)Nc1ccc(C(F)(F)F)cc1 | . | 4.1 | . | . | . | . | . | .
O=C(COc1ccc(Cl)cc1)NCC(=O)N1CCC2(CC1)NCCc1[nH]cnc12 | 23.2 | -4.3 | -0.7 | 32.4 | 9.7* | -5.7 | 2.5 | 1.5
NS(=O)(=O)c1ccc(N/N=C/c2cn(-c3ccccc3)nc2-c2cccs2)cc1 | 6.3 | . | 34.5* | -6.6 | 9.6* | 6.9 | 9.2* | 4.7
CC[C@H](C)C(=O)O[C@H]1CCC=C2C=C[C@H](C)[C@H](CC[C@@H]3C[C@@H](O)CC(=O)O3)[C@H]21 | -5.9 | -50.8 | -1.1 | -1.7 | 11.2* | 2.5 | 2.6 | 4.6
COc1ccccc1-c1nnc(Nc2nc3c(OC)cccc3s2)o1 | 9.7 | -36.9 | -0.3 | ? | 14.8* | 29.7 | 6.3 | 24.4*
O=C1[C@H]2[C@@H](c3ccc(F)cc3)N3C(=O)N(c4cccc(Cl)c4)C(=O)[C@@]3(Cc3ccc(Cl)cc3)[C@H]2C(=O)N1C1CCCCC1 | 24.7 | 5.8 | 0.2 | 4.5 | 0.6 | 25.0 | . | .
O=C(Nc1ccc2c(c1)OCO2)N[C@H]1CC[C@H](CCNC(=O)C2CCCCC2)O[C@@H]1CO | . | -0.8 | . | . | . | . | . | .
CCCCN(CC)CCCNC(=O)c1cc2cc3ccc(OC)cc3nc2o1 | -0.3 | 12.2 | 1.8 | . | -1.5 | 1.3 | . | .
CN1C(=O)c2cc(NC(=O)C3CCCC3)ccc2OC[C@H]2O[C@H](CC(=O)NCC3CC3)CC[C@@H]21 | . | -2.6 | . | . | . | . | . | .
COc1cc(/C=C/C(=O)c2cccc([N+](=O)[O-])c2)cc(OC)c1OC | 12.6 | -4.9 | -0.2 | 5.3 | -0.3 | -5.6 | . | .
CCOc1ccc(NC(=O)CC(=O)Nc2ccc(OCC)cc2)cc1 | -18.1 | 10.2 | 2.5 | -10.3 | 4.4 | -7.8 | . | .
COc1ccccc1-n1cc(-c2ccccc2)c2c(=S)nc[nH]c21 | 5.2 | -0.9 | -3.9 | -6.5 | 8.4* | 4.1 | 1.1 | 1.4
COc1ccc(CCCc2nc3ccccc3[nH]2)cc1 | -0.5 | 0.7 | -1.1 | -0.1 | 6.4 | -7.1 | . | .
Cc1ccc(S(=O)(=O)N[C@@H]2CC[C@@H](CC(=O)NCc3ccccc3F)O[C@@H]2CO)cc1 | . | 3.1 | . | . | . | . | . | .
C[C@H]1CN([C@@H](C)CO)S(=O)(=O)c2ccc(-c3ccncc3)cc2O[C@@H]1CN(C)C(=O)c1cccc(F)c1 | . | 0.6 | . | . | . | . | . | .
CN(C)Cc1c(C(=O)N/N=C/c2ccc(OCc3c(F)cccc3Cl)cc2)nnn1-c1nonc1N | -3.5 | 6.5 | -1.6 | -3.3 | -2.3 | 12.4 | . | .
C[C@H](CO)N1C[C@H](C)[C@@H](CN(C)C(=O)C2CCCCC2)Oc2cc(Br)ccc2S1(=O)=O | . | 3.7 | . | . | . | . | . | .
C[C@@H]1CN([C@H](C)CO)C(=O)c2cc(NC(=O)Nc3cccc4ccccc34)ccc2O[C@H]1CN(C)Cc1ccc(-c2ccccc2)cc1 | . | -5.5 | . | . | . | . | . | .
CC(=O)C1=C(O)C(=O)N(c2ccc(O)cc2)C1c1cccc([N+](=O)[O-])c1 (centres undefined) | -8.2 | -2.8 | 0.1 | 9.6 | -1.6 | -0.9 | . | .
COc1ccc(NC(=O)c2ccccc2[N+](=O)[O-])cc1 | 0.0 | . | -2.9 | 1.9 | -1.5 | -4.1 | . | .
Cc1cc(=O)oc2cc(OCCc3ccccc3)ccc12 | -2.9 | 66.5* | 0.9 | -3.0 | 8.6* | -3.0 | 8.7* | 20.5*
C=C1C(=O)[C@]23C[C@H]1CC[C@H]2[C@]1(C)[C@@H](OC(C)=O)CC[C@@](C)(C(=O)O)[C@H]1C[C@@H]3O | 0.9 | -33.8 | . | 11.7 | 34.5* | -2.1 | 9.1* | -1.6
COc1ccc(S(=O)(=O)N(C)C[C@H]2OCCCC[C@H](C)Oc3ccc(NC(=O)C4CCCCC4)cc3C(=O)N([C@@H](C)CO)C[C@H]2C)cc1 | . | -2.3 | . | . | . | . | . | .
Cc1noc(C)c1NC(=O)N(C)C[C@H]1OCCCC[C@H](C)Oc2ccc(NS(=O)(=O)c3c(C)noc3C)cc2C(=O)N([C@@H](C)CO)C[C@@H]1C | . | -1.3 | . | . | . | . | . | .
COc1ccc(C)cc1NC(=O)Nc1cccc(C)c1 | 6.5 | . | 0.9 | -0.9 | 0.6 | 0.2 | . | .
SMILES | SKN-1 block | esBAF inh | GRIN3A LBD mod | Vif inh | SMARCA2 act | NadD block | SMARCA2 conf | VP16 Luc act
O=C(Nc1ccc2c(c1)OCO2)N1CCN(Cc2ccco2)CC1 | -8.4 | . | 0.5 | 0.7 | 10.7* | -2.1 | -0.4 | 12.2*
COc1ccc(N=C2C(=Nc3ccc(OC)cc3)N(c3ccc(OC)cc3)C(=S)N2C(=O)c2ccc(OC)cc2)cc1 | 30.1 | 7.6 | 0.6 | -15.4 | 1.2 | 17.4 | . | .
COc1cc(C=Nn2c(-c3cc(-c4ccccc4)n[nH]3)n[nH]c2=S)ccc1OC(C)=O | . | . | . | . | 14.0* | . | 10.3* | 3.1
Cc1cc(C)cc(-n2nnc(C(=O)NCc3ccccc3)c2N)c1 | -26.4 | -2.3 | 1.2 | -8.0 | -2.0 | -5.4 | . | .
CCOC(=O)c1sc(NC(=O)c2cncc(Br)c2)nc1C | . | . | . | . | 10.0* | . | 4.0 | 9.3*
Cc1ccc(N/N=C(\C#N)C(=N)N2CCCCCC2)cc1 | 1.4 | . | 5.2 | . | 8.3* | 0.1 | 11.6* | 13.6*
C=C1C(=O)[C@]23C[C@H]1CC[C@H]2[C@]1(C)[C@@H](O)CC[C@@](C)(C(=O)O)[C@H]1C[C@@H]3O | 18.7 | 16.1 | . | 12.6 | 21.1* | -2.8 | 36.7* | 1.6
N#CCCN(CCCN1CCOCC1)CN1C(=O)c2ccccc2C1=O | 6.9 | 3.0 | . | -5.0 | 8.1* | 4.3 | -1.6 | 0.7
O=C(Nc1cccc(Cl)c1)c1ccccc1NC(=O)C1CCCCC1C(=O)O (centres undefined) | 17.5 | 33.7 | -0.5 | 6.0 | 3.5 | -4.9 | . | .
Cc1nnc(NC(=O)c2cc(S(=O)(=O)N(C)C)ccc2N2CCCC2)s1 | -4.0 | -3.8 | -0.9 | -2.4 | 9.1* | -2.3 | -4.4 | 0.2
COc1ccccc1NC(=O)c1cccnc1 | -10.8 | -10.9 | 2.1 | . | 8.7* | 0.8 | -0.9 | -1.1
